# Measured potencies and affinities stand elsewhere. Active and inactive are the calls of the source. How the calls were made is not given here.
# Test: toxicity toward immortalized ovarian surface epithelium – cell-based, plate reader, dry powder samples, cytotoxicity control for PAX8 inhibitor project, dose response (AID 743045);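 further: more negative values mean more cell killing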
# Conditions: IOSE-T80 ovarian epithelial cells; series mostly up to 35 µM
row,Compound,outcome
1,C[C@H]1CCCCO[C@@H](CN(C)Cc2ccncc2)[C@@H](C)CN([C@@H](C)CO)C(=O)c2cc(NC(=O)Nc3ccc(C(F)(F)F)cc3)ccc2O1,inactive
2,COc1ccc(NC(=O)Nc2ccc3c(c2)C(=O)N([C@@H](C)CO)C[C@@H](C)[C@@H](CN(C)Cc2ccc(C(F)(F)F)cc2)O3)cc1,inactive
3,O=S(=O)(c1ccccc1F)N1CC[C@@H]2[C@H](CO)Nc3ccc(C4=CCCCC4)cc3[C@@H]21,inactive
4,C[C@@H]1CCCCO[C@@H](CN(C)Cc2ccc(C(F)(F)F)cc2)[C@H](C)CN([C@@H](C)CO)C(=O)c2cc(NS(=O)(=O)c3ccc(Cl)cc3)ccc2O1,inactive
5,C[C@@H]1CCCCO[C@H](CN(C)Cc2ccncc2)[C@H](C)CN([C@H](C)CO)C(=O)c2cc(NC(=O)Nc3ccc(C(F)(F)F)cc3)ccc2O1,inactive
6,C[C@@H]1CN([C@@H](C)CO)C(=O)c2cc(N(C)C)ccc2O[C@@H](C)CCCCO[C@H]1CN(C)S(=O)(=O)c1ccc(F)cc1,inactive
7,CC(C)(C)c1nnc(NC(=O)CCS(=O)(=O)c2ccccc2)s1,inactive
8,COc1ccc(C#Cc2ccc([C@H]3[C@@H](CO)N4CCCCN(C(=O)Nc5ccccc5)C[C@H]34)cc2)cc1,inactive
9,COc1ccc2c3c([nH]c2c1)[C@@H](CO)N(C(=O)Nc1cccc(F)c1)CC31CCN(S(=O)(=O)c2cccc(C)c2)CC1,inactive
10,O=C(CN1C(=O)c2ccccc2S1(=O)=O)c1ccc(Cl)cc1Cl,inactive
11,C[C@@H]1CN([C@@H](C)CO)C(=O)c2cc(NC(=O)CCC(F)(F)F)ccc2O[C@@H](C)CCCCO[C@H]1CN(C)Cc1ccc(C(F)(F)F)cc1,inactive
12,C[C@@H]1CCCCO[C@@H](CN(C)Cc2ccncc2)[C@H](C)CN([C@@H](C)CO)C(=O)c2cc(NC(=O)Nc3ccc(C(F)(F)F)cc3)ccc2O1,inactive
13,C[C@H]1CCCCO[C@H](CN(C)C(=O)Nc2ccc(C(F)(F)F)cc2)[C@@H](C)CN([C@@H](C)CO)C(=O)c2cc(NS(=O)(=O)c3cccs3)ccc2O1,inactive
14,C[C@@H]1CCCCO[C@H](CN(C)C(=O)c2ccccc2)[C@H](C)CN([C@@H](C)CO)C(=O)c2cc(NC(=O)Nc3ccc(C(F)(F)F)cc3)ccc2O1,inactive
15,C[C@H]1CCCCO[C@H](CN(C)Cc2ccc(C(F)(F)F)cc2)[C@@H](C)CN([C@@H](C)CO)C(=O)c2cc(NC(=O)Nc3ccc(F)cc3)ccc2O1,inactive
16,C[C@@H]1CN([C@H](C)CO)C(=O)c2cc(NC(=O)Cc3ccccc3)ccc2O[C@@H](C)CCCCO[C@H]1CN(C)Cc1ccc(C(F)(F)F)cc1,inactive

# Test: A2780 cell killing – plate reader, dry powder samples, cytotoxicity control, dose response (AID 743046)
# Conditions: A2780 ovarian cancer cytotoxicity; series mostly up to 35 µM
row,Compound,outcome
1,COc1cccc(-c2ccc3c(c2)[C@@H]2[C@@H](CCN2S(=O)(=O)c2ccccc2C)[C@H](CO)N3C)c1,inactive
2,COc1ccccc1C#Cc1ccc([C@H]2[C@H](C#N)N(C(=O)C3CCCC3)[C@H]2CO)cc1,inactive
3,C[C@@H]1CCCCO[C@H](CN(C)Cc2ccc(C(F)(F)F)cc2)[C@@H](C)CN([C@@H](C)CO)C(=O)c2cc(NC(=O)c3ccccc3)ccc2O1,inactive
4,C[C@H](CO)N1C[C@H](C)[C@H](CN(C)CC2CCCCC2)OCCCC[C@H](C)Oc2ccc(NC(=O)Nc3ccccc3)cc2C1=O,inactive
5,CN(C)CCCN(C(=O)CCOc1ccccc1)c1nc2c(F)cccc2s1,inactive
6,COc1ccccc1NC(=O)N1CCCCN2[C@H](C1)[C@@H](c1ccc(-c3cccc(C#N)c3)cc1)[C@@H]2CO,inactive
7,COc1ccc(-c2cc(C(F)(F)F)nc(S(=O)(=O)CCCC(=O)Nc3cc(C)on3)n2)cc1OC,inactive
8,COc1ccc(S(=O)(=O)Nc2ccc3c(c2)C(=O)N([C@H](C)CO)C[C@H](C)[C@H](CN(C)S(=O)(=O)c2ccc(F)cc2)OCCCC[C@H](C)O3)cc1,inactive
9,C[C@H]1CN([C@@H](C)CO)S(=O)(=O)c2ccc(C#Cc3ccccc3F)cc2O[C@H]1CN(C)C(=O)c1ccc2c(c1)OCO2,inactive
10,O=C(CCS(=O)(=O)c1ccccc1)Nc1nc2ccc(F)cc2s1,inactive
11,O=C(C1CCC1)N1CCCCN2[C@H](CO)[C@H](c3ccc(-c4cccc(F)c4)cc3)[C@H]2C1,inactive
12,C[C@H]1CCCCO[C@@H](CN(C)Cc2ccncc2)[C@@H](C)CN([C@@H](C)CO)C(=O)c2cc(NC(=O)Nc3ccc(C(F)(F)F)cc3)ccc2O1,inactive
13,COc1ccc(NC(=O)Nc2ccc3c(c2)C(=O)N([C@@H](C)CO)C[C@@H](C)[C@@H](CN(C)Cc2ccc(C(F)(F)F)cc2)O3)cc1,inactive
14,O=S(=O)(c1ccccc1F)N1CC[C@@H]2[C@H](CO)Nc3ccc(C4=CCCCC4)cc3[C@@H]21,inactive
15,C[C@@H]1CCCCO[C@@H](CN(C)Cc2ccc(C(F)(F)F)cc2)[C@H](C)CN([C@@H](C)CO)C(=O)c2cc(NS(=O)(=O)c3ccc(Cl)cc3)ccc2O1,inactive
16,C[C@@H]1CCCCO[C@H](CN(C)Cc2ccncc2)[C@H](C)CN([C@H](C)CO)C(=O)c2cc(NC(=O)Nc3ccc(C(F)(F)F)cc3)ccc2O1,inactive
17,C[C@@H]1CN([C@@H](C)CO)C(=O)c2cc(N(C)C)ccc2O[C@@H](C)CCCCO[C@H]1CN(C)S(=O)(=O)c1ccc(F)cc1,inactive
18,CC(C)(C)c1nnc(NC(=O)CCS(=O)(=O)c2ccccc2)s1,inactive
19,COc1ccc(C#Cc2ccc([C@H]3[C@@H](CO)N4CCCCN(C(=O)Nc5ccccc5)C[C@H]34)cc2)cc1,inactive
20,COc1ccc2c3c([nH]c2c1)[C@@H](CO)N(C(=O)Nc1cccc(F)c1)CC31CCN(S(=O)(=O)c2cccc(C)c2)CC1,inactive
21,O=C(CN1C(=O)c2ccccc2S1(=O)=O)c1ccc(Cl)cc1Cl,inactive
22,C[C@@H]1CN([C@@H](C)CO)C(=O)c2cc(NC(=O)CCC(F)(F)F)ccc2O[C@@H](C)CCCCO[C@H]1CN(C)Cc1ccc(C(F)(F)F)cc1,inactive
23,C[C@@H]1CCCCO[C@@H](CN(C)Cc2ccncc2)[C@H](C)CN([C@@H](C)CO)C(=O)c2cc(NC(=O)Nc3ccc(C(F)(F)F)cc3)ccc2O1,inactive
24,C[C@H]1CCCCO[C@H](CN(C)C(=O)Nc2ccc(C(F)(F)F)cc2)[C@@H](C)CN([C@@H](C)CO)C(=O)c2cc(NS(=O)(=O)c3cccs3)ccc2O1,inactive
25,C[C@H]1CCCCO[C@H](CN(C)Cc2ccc(C(F)(F)F)cc2)[C@@H](C)CN([C@@H](C)CO)C(=O)c2cc(NC(=O)Nc3ccc(F)cc3)ccc2O1,inactive
26,C[C@@H]1CN([C@H](C)CO)C(=O)c2cc(NC(=O)Cc3ccccc3)ccc2O[C@@H](C)CCCCO[C@H]1CN(C)Cc1ccc(C(F)(F)F)cc1,inactive

# Reference: PubChem BioAssay
